From PubChem
Shown are actives, neighbours in structure and some others; about 4.7% of the full set was active somewhere.
TRHR PAM: qHTS for Small Molecule Agonists and Allosteric Enhancers of Human TRH Receptor: Primary Screen for Enhancers. enhancement, % at 2 µM. Thyrotropin-releasing hormone receptor (Homo sapiens), P34981. 0.66% of 360,000 active. TRHR cells, fluo-8 calcium fluorescence, EC20 TRH enhancement; in the data active = enhancement above about 30%
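Enhancer read-out: after compound pinning and an initial kinetic agonist-mode read, an EC20 of TRH (10 nM final) was injected and fluo-8 calcium signal (Ex 480/Em 530) followed at 1 s/cycle for 100 cycles in TRHR-expressing cells.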
TRHR agonist: qHTS for Small Molecule Agonists and Allosteric Enhancers of Human TRH Receptor: Primary Screen for Agonists. TRHR cells, calcium flux fluo-8, FDSS agonist mode. activation, % at 2 µM. Thyrotropin-releasing hormone receptor (Homo sapiens), P34981. 0.18% of 360,000 active
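Read-out: compound-evoked intracellular calcium rise in TRHR cells, fluo-8 dye, kinetic FDSS fluorescence at 1 s/cycle following a 10-cycle baseline. Cells cultured overnight before dye loading (30 min–1.5 h, RT).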
D1 agonist: Allosteric Agonists of the Human D1 Dopamine Receptor: qHTS. AID 504660, 2011. HEK293 T-REx D1 cells, calcium flux, agonist mode. D(1A) dopamine receptor (Homo sapiens), P21728. activation, % at 2 µM. 1% of 360,000 active
Target sequence (P21728 whole entry, looked up): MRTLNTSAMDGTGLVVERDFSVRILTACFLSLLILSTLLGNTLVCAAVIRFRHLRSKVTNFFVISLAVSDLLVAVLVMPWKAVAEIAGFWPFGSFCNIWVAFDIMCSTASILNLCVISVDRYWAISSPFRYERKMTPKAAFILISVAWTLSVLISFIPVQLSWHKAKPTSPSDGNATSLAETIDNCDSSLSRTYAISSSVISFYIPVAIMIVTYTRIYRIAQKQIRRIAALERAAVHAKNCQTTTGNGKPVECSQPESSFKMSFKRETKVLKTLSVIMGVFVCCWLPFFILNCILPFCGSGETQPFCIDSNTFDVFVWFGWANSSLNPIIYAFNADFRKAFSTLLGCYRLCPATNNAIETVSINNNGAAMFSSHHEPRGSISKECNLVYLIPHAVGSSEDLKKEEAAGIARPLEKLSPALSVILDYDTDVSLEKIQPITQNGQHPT
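Agonism was scored from calcium flux recorded over 180 s (1 read/s) after pintool compound addition, following a 10-cycle baseline. Cells were inducible force-coupled HEK293 TREx D1, plated overnight at 30 C and loaded with no-wash calcium dye.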
D1 antagonist: Antagonist of Human D 1 Dopamine Receptor: qHTS | D(1A) dopamine receptor (Homo sapiens), P21728 | HEK293 TREx D1 cells, calcium flux, dopamine EC80; active compounds read low | activity change, negative = inhibition, % at 10 µM | 3.2% of 360,000 active; in the data active = activity change below about -30%
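Allosteric or orthosteric antagonism assessed as attenuation of the calcium response to EC80 dopamine, added 180 s after compound, in induced HEK293 Trex D1 cells loaded with no-wash calcium dye.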
D1 PAM: Potentiators of Human D1 Dopamine Receptor: qHTS | D(1A) dopamine receptor (Homo sapiens), P21728 | HEK293 TREx D1 cells, calcium flux, dopamine EC20 potentiation | 0.036% of 360,000 active | potentiation, % at 10 µM; in the data active = potentiation above about 30%
Numbers stand for hits; - = inactive; . = no result given. Rule as the data show it, unless noted: active = activation above about 30%; inactive = the rest.

SMILES | TRHR PAM | TRHR agonist | D1 agonist | D1 antagonist | D1 PAM
CCN(CC)S(=O)(=O)c1ccc(C)c(NCC(=O)Nc2ccc(C#N)c(Cl)c2)c1 | - | - | - | -37.4 | -
Cc1ccc(C(=O)N[C@@H](C)CN2C3=NC[C@@H](Cc4ccccc4)N3C[C@H]2Cc2ccc(O)cc2)cc1Br | - | - | - | -44 | -
CCOC(=O)c1cc(CC)sc1/N=C/C1C(=O)NC(=S)NC1=O | 33 | - | - | - | -
Cc1nc2cc(C(F)(F)F)ccc2n1C1CCN(Cc2nnnn2CCc2ccccc2)CC1 | - | - | - | - | -
CN1CCN(c2nc(N)c(Br)c(Cl)n2)CC1 | - | - | - | -33.9 | -
Cc1oc(-c2ccc(Cl)cc2)nc1CN1C(=O)CN=C(c2ccccc2)c2cc(Cl)ccc21 | - | - | - | - | -
CCNC(=O)NC(=O)C(C)OC(=O)c1c(C)nn(Cc2ccccc2)c1Cl (configuration not stated) | - | - | - | - | -
CCOC(=O)C1(CCOc2ccccc2)CCN(Cc2ccccc2OC)CC1 | - | - | - | - | -
CCc1ccc(N2C(=O)NC(=O)C(CCc3ccncc3)(CCc3ccncc3)C2=O)cc1 | - | - | - | - | -
O=C(Nc1ccccc1C(F)(F)F)c1cccn(Cc2ccccc2)c1=O | - | - | - | . | -
CN1C[C@H](CNC(=O)OCc2ccccc2)C[C@@H]2c3cccc4c3c(cn4C)C[C@H]21 | - | - | 37.4 | -86.8 | -
CC(Cc1ccccc1)NCC(=O)Nc1cc(N(C)C)nc2ccccc12 (configuration not stated) | - | - | - | -50.1 | -
CN1CC(C(=O)c2cccc(C(F)(F)F)c2)C(c2ccc(Cl)cc2)C1 (configuration not stated) | - | - | 30.8 | - | -
O=C1NC(=S)N(c2ccccc2)C(=O)/C1=C/c1ccco1 | - | - | - | - | -
CCC(CO)NC(=O)C1C=C2c3cccc4[nH]cc(c34)CC2N(C)C1 (configuration not stated) | - | - | - | -86 | -
c1ccc2c(c1)CSc1ccccc1C2C1=NCCN1 (configuration not stated) | - | - | - | - | -
CCCCCc1nc2ccccc2c(=O)n1-c1ccc(Cl)cc1[N+](=O)[O-] | - | - | - | -44 | -
CC1(C)C[C@H]2C=C(C=O)[C@]3(C=O)C[C@]3(C)[C@H]2C1 | - | - | - | -57 | -
COc1cccc(N2C(=O)/C(=C/c3ccc(C)o3)C(=O)NC2=S)c1 | - | - | - | - | -
Clc1ccccc1NC1=NCCCS1 | 35.4 | - | - | - | -
O=C(C1CCCN(S(=O)(=O)c2cccc3nsnc23)C1)N1CCC2(CC1)OCCO2 (configuration not stated) | - | - | - | -36 | -
Cc1ccccc1-n1nc(C)c2c1NC(=O)CSC2c1ccccc1C(F)(F)F (configuration not stated) | - | - | - | - | -
Cc1ccc(CN2C3CCCC2CC(NC(=O)Nc2cccc(F)c2)C3)cc1 (configuration not stated) | - | - | 30 | -42 | -
CC(=O)N1CCN(CC(=O)Nc2ccc(C#N)c(Cl)c2)CC1 | - | - | - | - | -
CC(NCc1ccc(Cl)c(Cl)c1)C(O)c1ccccc1 (configuration not stated) | - | - | - | - | -
SMILES | TRHR PAM | TRHR agonist | D1 agonist | D1 antagonist | D1 PAM
COc1ccc2[nH]cc(CCN)c2c1 | 31 | - | - | - | -
CCN1C(=O)C(=Cc2ccc(N3CCOCC3)o2)C(=O)N(CC)C1=S | - | - | 65.9 | - | -
CCOC(=O)C(O)(c1ccc(NC(=O)Oc2ccccc2)cc1)C(F)(F)F (configuration not stated) | - | - | - | - | -
CCOC(=O)C1(CCc2ccccc2)CCN(Cc2cccc3cnccc23)CC1 | - | - | - | -45.2 | -
Cc1ccccc1-n1c(/C=C/c2ccccc2F)nc2ccccc2c1=O | - | - | - | - | -
C[C@H]1CCC/C=C/C2C[C@H](O)CC2[C@H](O)/C=C/C(=O)O1 (some centres not stated) | - | - | - | -41 | -
O=c1c2ccccc2nc(/C=C/c2cccc3ccccc23)n1-c1ccccc1Cl | - | - | - | - | -
CN1CCN(c2oc(-c3ccc(COc4ccccc4)o3)nc2C#N)CC1 | - | - | - | - | -
COc1ccc(OC)c(NP(=O)(Oc2ccccc2)Oc2ccccc2)c1 | 30 | - | - | - | -
O=C1CN=C(c2ccccc2)c2cc(Cl)ccc2N1Cc1ccc(Cl)cc1 | - | - | - | - | -
Cc1cccc(Cn2cccc(C(=O)Nc3ccc(F)cc3F)c2=O)c1 | - | - | - | . | -
Clc1cccc(CN2CCCCC2c2cccnc2)c1 (configuration not stated) | - | - | - | - | -
O=C(/C=C/c1ccccc1)c1c(O)n(CCc2ccccc2)c(=O)[nH]c1=O | - | - | - | - | -
COc1ccc(C2NCc3ccc4c(c3-n3cccc32)OCO4)cc1O (configuration not stated) | - | - | 54.6 | -36.3 | -
Cc1ccc(-c2nc(N3CCOCC3)s[n+]2-c2ccccc2)cc1 | 31 | - | - | - | -
Cc1[nH]c2c(C(F)(F)F)cccc2c1CCN | - | - | - | - | -
Cc1c(CC(=O)N2C[C@H]3C[C@@H](C2)c2cccc(=O)n2C3)c(=O)oc2cc(O)c(Cl)cc12 | - | - | - | -47 | -
CCC1(CC)C(=N)N(C)C(=O)NC1=O | - | - | - | - | -
Cc1cccc(-c2nn3c(=O)cc(CN4CCN(C(=O)COc5ccc(Cl)cc5)CC4)nc3s2)c1 | - | - | - | - | -
CCOc1cc2c(cc1OCC)-n1cccc1C(c1ccc(OC)c(O)c1)NC2 (configuration not stated) | - | - | 96 | - | -
CCN(CC)CCSc1nc2ccccc2c(=O)n1-c1ccc(Cl)cc1 | - | - | - | - | -
O=C(c1ccc2c(c1)N(Cc1c(F)cccc1Cl)C(=O)c1ccccc1S2)N1CCC2(CC1)OCCO2 | - | - | - | - | -
Cc1ccccc1CN1CCN(Cc2ccccc2)CC1 | - | - | - | - | -
Cc1ccc(C2=NCC(=O)N(CC(=O)N3CCCCC3)c3sc(C)c(C)c32)cc1 | 30.0 | - | - | - | -
Cc1cccc(NC(=O)Cn2cc(C(=O)c3ccccc3)c3ccccc32)c1 | - | - | - | - | -
c1cc2n(c1)-c1c(ccc3c1OCO3)CNC2c1ccc2c(c1)OCO2 (configuration not stated) | - | - | - | - | -
Cc1ccc(C(=O)N[C@@H](C)CN2C3=NC[C@H](Cc4ccccc4)N3C[C@H]2Cc2ccc(O)cc2)cc1Br | - | - | - | -65 | -
